From the supplement of paper PMC8728848
Many of the other results were omitted from the sample, so the strongest signals are more common in it than they were.

How the values were obtained:
Test in all cases: glycan array binding signal (z-score within array); higher = stronger binding
Conditions in all cases: glycan notation: IUPAC condensed, linker removed; mutation: W10H
[1] = molecular target: Fuc(a1-2)Gal(b1-3)GalNAc(b1-3)Gal(a1-4)Gal(b1-4)Glc
In short: (§1)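 From the Consortium for Functional Glycomics database, 3228 arrays were curated, keeping only those whose protein sequence was available. Binding is given as a within-array Z-score averaged across arrays sharing a protein sequence and across linkers. Negative Z-scores can be read as non-binding.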

[2] = molecular target: Fuc(a1-2)Gal(b1-3)[Fuc(a1-4)]GlcNAc
In short: as §1

[3] = molecular target: Fuc(a1-2)Gal(b1-4)[Fuc(a1-3)]GlcNAc(b1-3)Gal(b1-4)[Fuc(a1-3)]GlcNAc(b1-3)Gal(b1-4)[Fuc(a1-3)]GlcNAc
In short: as §1

[4] = molecular target: Fuc(a1-2)Gal(b1-4)[Fuc(a1-3)]GlcNAc(b1-3)[Neu5Ac(a2-6)Gal(b1-4)GlcNAc(b1-6)]Gal(b1-4)Glc
In short: as §1

[5] = molecular target: Fuc(a1-2)[Gal(a1-3)]Gal(b1-3)GlcNAc(b1-3)GalNAc
In short: as §1

[6] = molecular target: Fuc(a1-2)[Gal(a1-3)]Gal(b1-3)GlcNAc(b1-6)GalNAc
In short: as §1

[7] = molecular target: Fuc(a1-2)[Gal(a1-3)]Gal(b1-4)GlcNAc(b1-2)Man
In short: as §1

[8] = molecular target: Fuc(a1-2)[Gal(a1-3)]Gal(b1-4)GlcNAc(b1-3)[Fuc(a1-2)[Gal(a1-3)]Gal(b1-4)GlcNAc(b1-6)]GalNAc
In short: as §1

[9] = molecular target: Fuc(a1-2)[GalNAc(a1-3)]Gal(b1-3)GalNAc(b1-3)Gal(a1-4)Gal(b1-4)Glc
In short: as §1

[10] = molecular target: Fuc(a1-3)[Gal(b1-4)]GlcNAc(b1-2)Man(a1-3)[Fuc(a1-3)[Gal(b1-4)]GlcNAc(b1-2)Man(a1-6)]Man(b1-4)GlcNAc(b1-4)[Fuc(a1-6)]GlcNAc
In short: as §1

[11] = molecular target: Fuc(a1-3)[Gal(b1-4)]GlcNAc(b1-3)Gal(b1-4)[Fuc(a1-3)]GlcNAc
In short: as §1

[12] = molecular target: Fuc(a1-3)[Gal(b1-4)]GlcNAc(b1-3)GalNAc
In short: as §1

[13] = molecular target: Fuc(a1-3)[GalNAc(b1-4)]GlcNAc6S
In short: as §1

Gal(a1-2)Gal = molecular target: Gal(a1-2)Gal
In short: as §1

Gal(a1-3)Gal(b1-3)GlcNAc = molecular target: Gal(a1-3)Gal(b1-3)GlcNAc
In short: as §1

Gal(a1-4)Gal(b1-4)Glc = molecular target: Gal(a1-4)Gal(b1-4)Glc
In short: as §1

[14] = molecular target: Gal(a1-4)Gal(b1-4)GlcNAc(b1-3)Gal(b1-4)Glc
In short: as §1

Gal(b1-2)Gal = molecular target: Gal(b1-2)Gal
In short: as §1

Gal(b1-3)Gal = molecular target: Gal(b1-3)Gal
In short: as §1

Gal(b1-3)GlcNAc(b1-2)Man = molecular target: Gal(b1-3)GlcNAc(b1-2)Man
In short: as §1

[15] = molecular target: Gal(b1-3)GlcNAc(b1-3)Gal(b1-4)[Fuc(a1-3)]GlcNAc
In short: as §1

[16] = molecular target: Gal(b1-3)[GlcNAc(b1-6)]GalNAc
In short: as §1

[17] = molecular target: Gal(b1-4)GlcNAc(b1-2)Man(a1-3)[Gal(b1-4)GlcNAc(b1-2)Man(a1-6)]Man(b1-4)GlcNAc(b1-4)GlcNAc
In short: as §1

[18] = molecular target: Gal(b1-4)GlcNAc(b1-2)[Gal(b1-4)GlcNAc(b1-4)]Man(a1-3)[GlcNAc(b1-4)][Gal(b1-4)GlcNAc(b1-2)[Gal(b1-4)GlcNAc(b1-6)]Man(a1-6)]Man(b1-4)GlcNAc(b1-4)GlcNAc
In short: as §1

[19] = molecular target: Gal(b1-4)GlcNAc(b1-2)[Gal(b1-4)GlcNAc(b1-6)]Man(a1-6)[Gal(b1-4)GlcNAc(b1-2)Man(a1-3)]Man(b1-4)GlcNAc(b1-4)[Fuc(a1-6)]GlcNAc
In short: as §1

[20] = molecular target: Gal(b1-4)GlcNAc(b1-2)[Gal(b1-4)GlcNAc(b1-6)]Man(a1-6)[GlcNAc(b1-4)][Gal(b1-4)GlcNAc(b1-2)Man(a1-3)]Man(b1-4)GlcNAc(b1-4)GlcNAc
In short: as §1

[21] = molecular target: Gal(b1-4)GlcNAc(b1-3)Gal(b1-4)GlcNAc(b1-2)[Gal(b1-4)GlcNAc(b1-3)Gal(b1-4)GlcNAc(b1-6)]Man(a1-6)[Gal(b1-4)GlcNAc(b1-3)Gal(b1-4)GlcNAc(b1-2)Man(a1-3)]Man(b1-4)GlcNAc(b1-4)GlcNAc
In short: as §1

[22] = molecular target: Gal(b1-4)GlcNAc(b1-3)Gal(b1-4)GlcNAc(b1-6)[Gal(b1-3)]GalNAc
In short: as §1

B1: Banana lectin (Musa acuminata) (protein)
chain: MNGAIKVGAHGGNGGSAFDMGPAYRIISVKIFSGDVVDGVDVTFTYYGKTETRHYGGSGGTPHEIVLQEGEYLVGMAGEVANYHGAVVLGKLGFSTNKKAYGPFGNTGGTPFSLPIAAGKISGFFGRGGKFLDAIGVYLEPLEHHHHHH
[1]
  glycan array binding signal (z-score): -0.164
[2]
  glycan array binding signal (z-score): -0.188
[3]
  glycan array binding signal (z-score): -0.169
[4]
  glycan array binding signal (z-score): -0.189
[5]
  glycan array binding signal (z-score): -0.17
[6]
  glycan array binding signal (z-score): -0.147
[7]
  glycan array binding signal (z-score): -0.169
[8]
  glycan array binding signal (z-score): -0.183
[9]
  glycan array binding signal (z-score): -0.156
[10]
  glycan array binding signal (z-score): -0.148
[11]
  glycan array binding signal (z-score): -0.146
[12]
  glycan array binding signal (z-score): -0.16
[13]
  glycan array binding signal (z-score): -0.194
Gal(a1-2)Gal
  glycan array binding signal (z-score): -0.177
Gal(a1-3)Gal(b1-3)GlcNAc
  glycan array binding signal (z-score): -0.171
Gal(a1-4)Gal(b1-4)Glc
  glycan array binding signal (z-score): -0.169
[14]
  glycan array binding signal (z-score): -0.141
Gal(b1-2)Gal
  glycan array binding signal (z-score): -0.172
Gal(b1-3)Gal
  glycan array binding signal (z-score): -0.168
Gal(b1-3)GlcNAc(b1-2)Man
  glycan array binding signal (z-score): -0.145
[15]
  glycan array binding signal (z-score): -0.174
[16]
  glycan array binding signal (z-score): -0.157
[17]
  glycan array binding signal (z-score): -0.187
[18]
  glycan array binding signal (z-score): -0.175
[19]
  glycan array binding signal (z-score): -0.143
[20]
  glycan array binding signal (z-score): -0.204
[21]
  glycan array binding signal (z-score): -0.113
[22]
  glycan array binding signal (z-score): -0.088
